Assay results taken from PubChem BioAssay (NCI).
This is part of a sample that, as a whole, favours compounds with a hit. Of some 83,000 tested, about 20% had one in any assay.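 Negative percent growth values reflect cell death: -40 means 40% of the cells present at the start died, and -100 means all died.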 A number with no mark means an inactive call. The source made the active and inactive calls. How the source made its calls: active means growth percent below 10; inactive means the rest.

Tests used:
Experiment in all cases: NCI-60 one-dose screen, 48 h (100 = growth as untreated, 0 = no growth, -100 = all killed)
DU-145 prostate = conditions: 10 µM unless noted
K-562 leukemia = conditions: 10 µM unless noted
MALME-3M melanoma = conditions: 10 µM unless noted
MDA-MB-231 breast = conditions: 10 µM unless noted
RXF 393 renal = conditions: 10 µM unless noted
SF-268 CNS = conditions: 10 µM unless noted
SF-295 CNS = conditions: 10 µM unless noted
SF-539 CNS = conditions: 10 µM unless noted
UACC-257 melanoma = conditions: 10 µM
M14 melanoma = conditions: 10 µM unless noted
HCT-15 colon = conditions: 10 µM unless noted
HT29 colon = conditions: 10 µM unless noted
SNB-75 CNS = conditions: 10 µM unless noted
SNB-19 CNS = conditions: 10 µM unless noted
U251 CNS = conditions: 10 µM unless noted
PC-3 prostate = conditions: 10 µM unless noted
SK-MEL-5 melanoma = conditions: 10 µM unless noted
UACC-62 melanoma = conditions: 10 µM unless noted
LOX IMVI melanoma = conditions: 10 µM unless noted
SK-MEL-28 melanoma = conditions: 10 µM unless noted

| Compound | growth (DU-145 prostate) | growth (K-562 leukemia) | growth (MALME-3M melanoma) | growth (MDA-MB-231 breast) | growth (RXF 393 renal) | growth (SF-268 CNS) | growth (SF-295 CNS) | growth (SF-539 CNS) | growth (UACC-257 melanoma) | growth (M14 melanoma) | growth (HCT-15 colon) | growth (HT29 colon) | growth (SNB-75 CNS) | growth (SNB-19 CNS) | growth (U251 CNS) | growth (PC-3 prostate) | growth (SK-MEL-5 melanoma) | growth (UACC-62 melanoma) | growth (LOX IMVI melanoma) | growth (SK-MEL-28 melanoma) |
| --- | --- | --- | --- | --- | --- | --- | --- | --- | --- | --- | --- | --- | --- | --- | --- | --- | --- | --- | --- | --- |
| COc1ccc(Cn2cc3c(c2-c2ccccc2)CCCc2cnoc2-3)cc1 | 78.9% | 28.5% | 41.9% | 60.8% | 76.4% | 73.1% | 30% | 52.6% | 76% | 40.5% | 32.5% | 20.4% | 51.2% | 61% | 57.7% | 60% | 50.1% | 42.7% | 53.5% | 62% |
| CC(C)=CCC[C@](C)(O)[C@H]1CC[C@]2(C)[C@@H]1CC[C@@H]1[C@@]3(C)CCC(NC(=O)c4ccccc4C(=O)O)C(C)(C)[C@@H]3CC[C@]12C (stereo not given in full) | 96.4% | 90.8% | 31.8% | 82.6% | 101% | 95.3% | 100% | 89.3% | 30.5% | 57.8% | 87.7% | 75.5% | 90.2% | 86.3% | 88.6% | 81.5% | 55.4% | 28.7% | 84.3% | 34.3% |
| O=C(N/N=C\c1ccc(Cl)cc1)c1ccc2nc(-c3ccc(Br)cc3)[nH]c2c1 | -1.02% (active) | 2.78% (active) | -59% (active) | 18.2% | -46.6% (active) | 11.9% | -37.8% (active) | -5.56% (active) | 3.89% (active) | -45.6% (active) | -25.2% (active) | -52% (active) | 49.9% | 5.18% (active) | -70.6% (active) | -23.7% (active) | 22.2% | 8.2% (active) | -80.5% (active) | -14.7% (active) |
| CCN(CC)Cc1c(-c2cccc(OC(F)(F)F)c2)[nH]c2ccc(N3CCCC3)cc2c1=O | 99.7% | 87.8% | 86% | 87% | 74.1% | 89.1% | 102% | 95% | 91.3% | 96.9% | 90.1% | 104% | 88.1% | 90.6% | 99.6% | 90.5% | 98.3% | 82.7% | 90.9% | 92.2% |
| CCN1C(=O)N(CC)C2SC(N/N=C/c3ccc(F)cc3)=NC21 (stereo not given) | 16% | 14.2% | 54.7% | 32.4% | 47.3% | 42.4% | 12.1% | -4.01% (active) | 57.8% | 14.6% | 14.9% | 3.77% (active) | 38.2% | 28.1% | 15% | 30.3% | 15.3% | 33.6% | 14.1% | 58.9% |
| COc1cc(NC2=C(Cl)C(=O)c3nc(C)ccc3C2=O)cc(OC)c1 | -93% (active) | 4.73% (active) | -89.4% (active) | -28.6% (active) | -97.2% (active) | 37% | 51.6% | -30.9% (active) | -92% (active) | -96% (active) | -66.2% (active) | 24.9% | -4.09% (active) | 30.4% | 36.8% | 28% | -74.9% (active) | -43.6% (active) | -82.6% (active) | -73.1% (active) |
| CCn1c2ccc(/C=N/OCCCN(C)C)cc2c2cc(/C=N/OCCCN(C)C)ccc21 | 17.1% | -17.5% (active) | -88.3% (active) | -9.87% (active) | -73.3% (active) | 79.1% | -66.5% (active) | -80.4% (active) | -67.1% (active) | -84.4% (active) | -13% (active) | -58.8% (active) | 82.8% | 59.3% | -30.9% (active) | 32.4% | -95.6% (active) | 10.6% | -91.8% (active) | -33.8% (active) |
| CS(=O)c1nccc(-c2c(-c3ccc(F)c(OCc4ccccc4)c3)nc3sccn23)n1 (stereo not given) | 4.02% (active) | 17.8% | 91.7% | 93.8% | 96.6% | 105% | 101% | 94.6% | 19.8% | 96.5% | 74.8% | 89.5% | 95.4% | 93.3% | 105% | 54.1% | 100% | 93.6% | 81.7% | 55.5% |
| CCCCSc1nnc(-c2ccc(-c3ccc(Cl)cc3)nc2C)o1 | 98.2% | 90.1% | 102% | 104% | 110% | 103% | 96.8% | 98.1% | 106% | 104% | 92.6% | 97.2% | 90.3% | 97.8% | 104% | 91.9% | 99.3% | 84.1% | 101% | 99.9% |
| CC1(C)CC[C@]2(C(=O)O)CC[C@]3(C)C(=CCC4[C@@]5(C)C[C@@H](O)[C@@H]6OC(c7ccccc7O)OC[C@@]6(C)C5CC[C@]43C)C2C1 (stereo not given in full) | 44.1% | 40.6% | 83.9% | 82.5% | 76.9% | 56% | 30.2% | 63.7% | 93.7% | 43.3% | 29.8% | 44.1% | 72.6% | 59.2% | 28.6% | 62.9% | 63.4% | 82.4% | 27% | 84.7% |
| Oc1ccccc1/C=N/Nc1nc(N/N=C/c2ccccc2O)nc(N2CCOCC2)n1 | 35.5% | 25.4% | 52.6% | 36.3% | -0.648% (active) | 72.3% | 19.6% | 51.8% | 53.3% | 37.6% | 3.87% (active) | 34.2% | -4.09% (active) | 41.7% | 22% | 24.1% | 65.8% | 88.8% | 4.04% (active) | 28% |
| C#CCOc1ccc(C(Nc2ccc(Cl)cc2)c2nnnn2C2CCCCC2)cc1 (stereo not given) | 93.8% | 82.2% | 98.8% | 76.9% | 87% | 80.2% | 74.5% | 98.6% | 86.2% | 99.4% | 80% | 92% | 87.4% | 89.5% | 86.9% | 75.2% | 92.3% | 72.4% | 81.4% | 102% |
| COc1ccc(-c2nc3cc(Cl)c(Cl)cc3n2CC(=O)N=Nc2c(O)[nH]c3ccc(Br)cc23)cc1 | -48.4% (active) | 21.6% | -38.5% (active) | 0.262% (active) | -58.3% (active) | 9.74% (active) | -50% (active) | 14.9% | 61.9% | -48.8% (active) | -44.8% (active) | -24% (active) | 47.3% | 22% | -58% (active) | -47.1% (active) | 51.5% | 4.88% (active) | -77.9% (active) | -66.9% (active) |
| CS(=O)(=O)c1ccc2c(c1)c1c(n2Cc2ccc(Cl)cc2)CCCC1 | 86.7% | 32.6% | 74.4% | 66.1% | 73.4% | 86.6% | 67% | 81.1% | 92.1% | 75.6% | 54.9% | 75.5% | 75.4% | 72.3% | 68.1% | 51.9% | 82.4% | 43.2% | 81.5% | 87.2% |
| COc1cc(CNC(=O)Cc2ccccc2[N+](=O)[O-])ccc1OCC(=O)NO | 108% | 105% | 100% | 102% | 116% | 102% | 105% | 95.9% | 105% | 101% | 105% | 110% | 95.6% | 98.7% | 106% | 95.9% | 103% | 92.7% | 100% | 109% |
